Measured values from ChEMBL document CHEMBL4513216, “Probing the Open Global Health Chemical Diversity Library for Multistage-Active Starting Points for Next-Generation Antimalarials” (ACS Infect Dis, 2020).
The campaign covered roughly 68,000 compounds. About 2,700 (4%) showed an effect of 50% or more. What follows is part of a selection rich in strong results, with near analogues and random picks from the rest.

The compounds below were run on Plasmodium berghei (assay: Screen against P. berghei liver stage (PbLuc), transformed with Luciferase, at 2uM). Conditions: tested at 2 uM.
Assay type: functional, HepG2

In order of falling INHIBITION:
1. O=C(NCCc1nnc2n1CCC2)NCC1(c2ccc(F)cc2)CC1  81.42%
2. CCCN1C[C@@H]2CC[C@H]1CN(Cc1ccc(Cn3cccn3)cc1)C2  75.43%
3. COc1ccnc(NC2CCN(CC(=O)N3CCCC3)CC2)n1  72.05%
4. COc1ccc(F)c(CN2CCCC(O)(CNCC(C)(C)C)C2=O)c1 (stereo not drawn)  70.81%
5. O=C(NCCc1nnc2n1CCCCC2)N1CCC2(CCOC2)C1 (stereo not drawn)  69.67%
6. CCn1ccc(CNC(=O)c2cc(OC)cc(OC)c2)n1  65.06%
7. O=C(CCc1ccc(Cl)s1)NCc1nnc2n1CCCCC2  58.05%
8. O=C(NCCc1nnc2n1CCCCC2)N1CCC2(CCCC2)CC1  55.36%
9. O=C(NCc1nnc2n1CCCCC2)N1CCC2(CCCCC2)C1  55.36%
10. O=C(NCc1nnc2n1CCCC2)N1CCc2sccc2C1  53.11%
11. CCCN1C[C@@H]2CC[C@H]1CN(Cc1ccc(-n3cccn3)cc1)C2  47.25%
12. Cc1cc(CN(C)C(=O)c2ccc(F)c(C(F)(F)F)c2)no1  46.52%
13. COc1ccnc(N2CCN(CC(=O)N3CCC(C)CC3)CC2)n1  39.72%
14. CC(C)(C)CNCC1(O)CCCN(Cc2ccccc2F)C1=O (stereo not drawn)  36.66%
15. Cn1ccc(CS(=O)(=O)Cc2ccccc2)cc1=O  36.53%
16. COc1c(Br)c(C(=O)NC2CCCC2)nn1C  32.75%
17. CN(C)C(=O)[C@H]1CCS(=O)(=O)[C@@H]2CN(c3ncc(F)cn3)C[C@H]12  32.26%
18. O=C(NCc1nnc2n1CCCCC2)N1CCc2sccc2C1  32.11%
19. CC(C)Oc1cccc(C(=O)C2CCCN(C(=O)c3cncs3)C2)c1 (stereo not drawn)  30.07%
20. Cc1ccc(CN2CC[C@H](O)[C@@H](n3ccc(=O)[nH]c3=O)CC2)cc1  29.89%
21. O=C(NCCCn1ccnn1)C1CCCN(C2CCCC2)C1 (stereo not drawn)  27.11%
22. O=C(NCc1nnc2n1CCC2)N1CCC2(CCCCC2)CC1  26.74%
23. COCCN1CC2(CCOCC2)c2cc(NC(=O)C3CC=CC3)ccc21  26.31%
24. COc1ccc(-n2cc3nc(N4CCCC4)[nH]cc-3c2=O)cc1Cl  26.03%
25. O=C(NCc1nnc2n1CCCCC2)N1CCc2ccccc2C1  25.61%
26. CCNC(=O)N1CCC(NC(=O)NCCc2cc(F)cc(F)c2)C1 (stereo not drawn)  24.82%
27. Cc1nc(C)n(CC2CCCN2CC(=O)NCCC2=CCCCC2)n1 (stereo not drawn)  24.17%
28. O=C(NCc1nnc2n1CCC2)N1CCc2sccc2C1  15.67%
29. O=C(NCc1ccc(Cl)s1)NCc1nnc2n1CCCCC2  15.28%
30. Cc1ccc(C(=O)N2CCCC(n3cncn3)C2)o1 (stereo not drawn)  14.17%
31. CN1Cc2c(C(=O)Nc3cccnc3)ncn2-c2ccccc2S1(=O)=O  8.85%
32. CCOc1cccc(C(=O)Nc2ccn(CC)n2)c1  6.64%
33. CCn1cc(C(=O)N2CCCC(c3nccs3)C2)cn1 (stereo not drawn)  2.6%
34. COc1cccc2[nH]cc(CCNC(=O)N3CCCC3CO)c12 (stereo not drawn)  1.41%
35. COC(=O)c1cccn1C1CCN(C(=O)c2cn[nH]c2C)CC1  0.26%
36. O=C(NCCc1nnc2n1CCC2)NCC1(c2ccccc2)CC1  -1.32%
37. O=C1CC(c2cccs2)c2snc(C(=O)O)c2N1 (stereo not drawn)  -4.4%
38. O=c1[nH]c2cc3c(cc2cc1CN1CCCC1c1ccccn1)OCO3 (stereo not drawn)  -8.01%
39. O=C(NCC(=O)N1CCCC1)c1nn(-c2ccccc2F)cc1O  -8.52%
40. CCc1nnsc1C(=O)NCCc1nnc2n1CCC2  -8.74%
41. O=C(NCCc1nnc2n1CCC2)N1CCC2(CCCCC2)C1  -9.03%
42. COc1ccc(F)c(CN2CCCC(O)(CNCc3ccoc3)C2=O)c1 (stereo not drawn)  -11.8%
43. O=C(NCCc1nnc2n1CCC2)NCC1(c2cccc(F)c2)CC1  -14.15%
44. CCCN1C[C@@H]2CC[C@H]1CN(Cc1cccc(-n3cccn3)c1)C2  -15.64%
45. CCC(=O)N1CCC2(C=C(C(=O)N(C)C)c3ccccc32)CC1  -19.05%
46. O=C(NCCc1ccc(Cl)s1)NCc1nnc2n1CCCC2  -19.35%
47. O=C(NCC1(c2ccc(F)cc2)CC1)N1CCC2(CCOC2)C1 (stereo not drawn)  -21.09%
48. CN1CCCN(C(=O)c2ccnn2-c2ccc3ccccn23)CC1  -25.2%
49. O=C(Cc1ccc2c(c1)OCCO2)NCCc1nnc2n1CCC2  -29.94%
50. COc1ccnc(NC2CCN(CC(=O)Nc3ccccc3)CC2)n1  -37.65%
51. CC(C)(NCC(=O)NCC1CC1)c1ccc2c(c1)OCCO2  -51.94%
52. COc1cc(OC)cc(C(=O)NCc2nn(C)c3c2COCC3)c1  -63.73%
53. COCC1CN(c2ccc3c(Cl)ccnc3c2F)CCO1 (stereo not drawn)  -90.94%
